SENP8 block-1 – SENP8 protease inhibitors, primary screen, biochemical, luminescence. inhibition, % at 10 µM. purified SENP8, Z-RLRGG-aminoluciferin cleavage. 330,000 compounds, 1.2% hits. AID 2540, 2010; in the data active = inhibition above about 50%
Target sequence (Q96LD8 whole entry, looked up): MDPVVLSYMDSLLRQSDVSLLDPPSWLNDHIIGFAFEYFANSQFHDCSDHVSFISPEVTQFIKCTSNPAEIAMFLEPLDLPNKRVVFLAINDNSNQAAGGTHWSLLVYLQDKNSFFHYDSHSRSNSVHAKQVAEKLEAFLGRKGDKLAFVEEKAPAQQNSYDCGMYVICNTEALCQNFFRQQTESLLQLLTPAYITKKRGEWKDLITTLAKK
SENP6 inh – SENP6 protease inhibitors, primary screen, biochemical, luminescence, uHTS; Recombinant SENP6 catalytic domain, aminoluciferin luminescence; AID 2599, 2010; inhibition, % at 10 µM; Sentrin-specific protease 6 (Homo sapiens), Q9GZR1; 330,000 compounds, 1.8% hits;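 active = inhibition above about 50% at the single tested dose, limit read from the data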;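 also: plate controls were DMSO wells with enzyme for no effect and DMSO wells lacking enzyme for full effect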
SENP7 block – SENP7 protease inhibitors, primary screen, biochemical, luminescence, uHTS; Sentrin-specific protease 7 (Homo sapiens), Q9BQF6; recombinant SENP7, Z-RLRGG-aminoluciferin luminescence, 40 min; inhibition, % at 5 µM; 330,000 compounds, 1.5% hits; AID 434973, 2010;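 active = inhibition above about 50% at the single test dose, limit read from the data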;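 also: plate controls were DMSO with enzyme for no effect and no enzyme buffer wells for full effect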
Target sequence (Q9BQF6 706-1050 limits assumed): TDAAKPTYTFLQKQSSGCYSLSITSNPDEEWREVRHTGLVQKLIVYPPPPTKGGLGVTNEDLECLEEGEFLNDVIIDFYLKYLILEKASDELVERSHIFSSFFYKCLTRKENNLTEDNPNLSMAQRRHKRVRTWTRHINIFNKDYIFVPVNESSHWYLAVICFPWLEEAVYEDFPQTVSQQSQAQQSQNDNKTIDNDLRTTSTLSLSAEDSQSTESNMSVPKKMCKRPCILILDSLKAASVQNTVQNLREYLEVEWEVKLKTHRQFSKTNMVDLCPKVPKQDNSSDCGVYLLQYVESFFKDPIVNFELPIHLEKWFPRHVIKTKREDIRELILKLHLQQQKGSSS
SENP8 block-2 – human SENP8 protease inhibitors, primary screen, biochemical, fluorescence, Nedd8 protein substrate, uHTS. inhibition, % at 20 µM. Sentrin-specific protease 8 (Homo sapiens), Q96LD8. 360,000 compounds, 0.64% hits. recombinant SENP8; in the data active = inhibition mostly above about 40%, no sharp cut-off; inactive = mostly below about 27%
C8 TRAIL sens – viability loss with TRAIL in NB7+C8 cells, primary screen, TRAIL sensitizer project, cell-based, ATPlite luminescence; inhibition (viability loss, TRAIL sensitization), % at 10 µM; 360,000 compounds, 1% hits; AID 624354, 2012;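 active = compounds causing at least 50% loss of cell viability in the single-dose screen, relative to plate controls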
PPC-1+TRAIL kill – compounds killing PPC-1 cancer cells with TRAIL present, primary screen, TRAIL potentiator project, ATPLite luminescence, uHTS | PPC-1 cells + TRAIL, ATPLite viability luminescence | cell killing (% activity), % at 4 µM or 5 µM | 220,000 compounds, 0.41% hits;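 active = cell killing above 50% in the first pass at 4 µM, then a duplicate retest at 5 µM averaging 50% or more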;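 also: plate controls were cells with TRAIL plus DMSO for no effect and medium-only wells lacking cells for full effect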
SENP8 conf – SENP8 protease inhibitors, retest, confirmation, biochemical, luminescence, single concentration. inhibition, % at 12.5 µM. 6,200 compounds, 40% hits. shares compounds with SENP7 block. AID 488912, 2010. Recombinant SENP8, Z-RLRGG-aminoluciferin luminescence, 60 min;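 active = mean inhibition across replicates above about 50%, limit read from the data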
SENP6 confirm – SENP6 protease inhibitors, confirmation, biochemical, luminescence, single concentration; AID 488915, 2010; inhibition, % at 12.5 µM; 6,200 compounds, 58% hits; shares compounds with SENP7 block; recombinant SENP6, Z-RLRGG-aminoluciferin luminescence
SENP7 confirm – SENP7 protease inhibitors, retest, confirmation, biochemical, luminescence, single concentration | shares compounds with SENP7 block | recombinant SENP7, Z-RLRGG-aminoluciferin luminescence, 40 min | inhibition, % at 12.5 µM | 6,200 compounds, 69% hits
Casp3 SENP sel – caspase-3 protease inhibitors, confirmation, selectivity assay for SENP inhibitor project, biochemical, single concentration. purified caspase-3, Z-DEVD-aminoluciferin luminescence, 60 min. 6,200 compounds, 60% hits. shares compounds with SENP7 block. inhibition, % at 12.5 µM. AID 488918, 2010;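 active = mean inhibition above about 50%, limit read from the data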;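 also: plate controls were enzyme with DMSO for no effect and wells without caspase-3 for full effect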
SENP luc ctr – interferes with luciferase luminescence in SENP counter-screen | shares compounds with SENP7 block | Pre-incubated SENP8/Z-RLRGG-aminoluciferin, luciferase luminescence interference | inhibition, % at 12.5 µM | 6,200 compounds, 39% hits | AID 488919;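 active = mean inhibition above about 50% when retested at one dose, limit read from the data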;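 also: plate controls were DMSO wells with completed reaction for no effect and substrate without enzyme for full effect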
Starred values were filed as active, the others as inactive; . = no result given. Most compounds without a hit are left out; they make up all but 3% or so of the library.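 The calls were made as follows, unless noted: active = mean inhibition above about 50% in the one-dose retest (limit read from the data); inactive = the rest.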

SMILES	SENP8 block-1	SENP6 inh	SENP7 block	SENP8 block-2	C8 TRAIL sens	PPC-1+TRAIL kill	SENP8 conf	SENP6 confirm	SENP7 confirm	Casp3 SENP sel	SENP luc ctr
O=C(Nc1ccc2[nH]c(=S)sc2c1)Nc1ccccc1F	95.3*	96.8*	98.7*	-5.9	22.1	16.7	98.9*	100.1*	103.5*	98.2*	90.0*
N#C/C(=C/c1ccc(N2CCOCC2)c([N+](=O)[O-])c1)C(N)=O	-7.3	-1.7	90.4*	14.0	-25.0	9.3	21.4	7.5	5.4	4.3	2.3
COc1ccc(/C=N/Nc2nc3ccccc3o2)cc1O	63.5*	45.3	72.6*	-15.5	46.7	44.5	84.4*	84.0*	96.9*	82.1*	82.2*
CC(OC(=O)c1cc(=O)c2cc(Cl)ccc2o1)C(=O)N1CCCC1 (stereo unspecified)	0.6	-5.8	5.4	-3.0	-1.0	.	.	.	.	.	.
Cc1cc(C(=O)COC(=O)c2ccc(F)cc2F)c(C)n1C1CC1	49.6	63.6*	43.3	11.8	2.3	.	-1.3	-13.5	33.0	13.9	-3.1
COc1ccc(-c2nc(-c3cccnc3)no2)cc1OC	5.1	11.5	23.5	-13.8	-12.2	9.3	.	.	.	.	.
CN(C(=O)c1cccc(NC(=O)Cc2ccc(NC(=O)C3CCCN(C(=O)C4CCCC4)C3)cc2)c1)C1CCCCC1 (stereo unspecified)	.	.	.	3.7	14.2	.	.	.	.	.	.
O=C(Cn1cc(SCc2ccc(F)cc2)c2ccccc21)N1CCOCC1	16.3	57.9*	22.0	18.4	-4.7	1.6	50.4*	48.1	79.1*	27.3	36.1
Cc1csc(NC(=O)c2cc3ccccc3o2)n1	78.8*	84.7*	89.7*	-64.5	65.0*	.	85.7*	82.2*	97.1*	90.3*	86.3*
O=C(Nc1ccc2ccccc2n1)c1ccccc1Cl	89.0*	87.6*	95.1*	5.4	37.5	.	93.8*	94.4*	101.5*	94.2*	33.3
CC(CCc1ccccc1)NC(=O)C(Cc1ccccc1)NS(=O)(=O)c1cccs1 (stereo unspecified)	4.6	2.1	80.1*	12.6	-2.0	29.5	-30.2	-17.7	-8.2	-6.0	-8.8
CC(C)C(=O)Nc1ccc(NC(=S)NC(=O)c2ccccc2F)cc1	-9.1	0.0	-11.3	0.5	15.2	.	.	.	.	.	.
Cn1c(CSc2nc3ccccc3s2)nnc1SCC(=O)NCCN1CCOCC1	-3.1	3.5	75.6*	10.5	9.9	12.0	9.8	7.7	4.7	1.2	3.9
NC(=O)CSc1nnc2sc3ccccc3n12	4.9	12.3	7.7	17.9	1.1	-1.2	.	.	.	.	.
Cc1cccc(-c2noc(-c3ccc4c(c3)OCO4)n2)c1	70.4*	81.9*	100.5*	-10.0	60.7*	33.9	4.1	38.4	47.0	36.7	29.7
O=C(c1ccccc1)c1ccc(Cn2cc(-c3ccccc3)nn2)cc1	57.8*	61.3*	51.7*	13.2	12.9	.	51.5*	64.9*	83.0*	31.2	16.9
Cn1cc(/C=N/Nc2ccccc2)c2ccccc21	-7.6	-10.9	-1.2	-353.2	-11.6	25.1	.	.	.	.	.
CC(=O)N(C)c1ccc(N=Nc2c(C)[nH]n(-c3ccccc3)c2=O)cc1	-1.0	8.9	-2.6	29.7	5.8	.	.	.	.	.	.
O=C(Nc1ccc2c(c1)OCO2)Nc1ccccc1F	94.7*	94.0*	98.9*	0.9	24.8	.	96.5*	97.9*	101.8*	96.8*	68.2*
O=C(OCC(=O)N1CCN(c2ccccc2)CC1)c1nc(Cl)ccc1Cl	-7.0	-14.0	6.9	-2.2	-3.2	.	.	.	.	.	.
Cc1cc(C)cc(NC2=C(N)C(=O)c3ccccc3C2=O)c1	28.7	69.6*	11.4	47.6*	14.6	.	-3.4	5.8	2.3	4.8	-5.9
Cn1c(=O)c2c(ncn2CC(=O)Nc2cc(S(=O)(=O)N3CCCCC3)ccc2Cl)n(C)c1=O	10.1	-8.8	-5.3	-1.1	-3.0	.	.	.	.	.	.
O=C(N/N=C/c1ccc(OC(=O)c2cccc(F)c2)cc1)c1cccnc1	24.5	35.9	12.5	-2.3	0.4	.	.	.	.	.	.
O=C(Nc1ccc(F)cc1F)c1noc2c1CCC2	17.2	43.6	53.0*	13.7	2.3	20.2	27.8	38.7	76.7*	69.1*	16.4
COc1ccc(C(=O)C=Cc2ccc(OCc3ccccc3)c(OC)c2)cc1OC	.	.	.	-458.0	-12.8	.	.	.	.	.	.
SMILES	SENP8 block-1	SENP6 inh	SENP7 block	SENP8 block-2	C8 TRAIL sens	PPC-1+TRAIL kill	SENP8 conf	SENP6 confirm	SENP7 confirm	Casp3 SENP sel	SENP luc ctr
COc1ccc(C(=O)N=C2SC3CS(=O)(=O)CC3N2c2ccc(C(C)=O)cc2)cc1 (stereo unspecified)	5.1	7.2	0.3	1.6	-3.1	.	.	.	.	.	.
CCOC(=O)C1=C(COC(=O)CSc2ccc(C)cc2C)NC(=O)NC1C (stereo unspecified)	-6.1	-3.4	-8.0	1.8	-21.4	.	.	.	.	.	.
COc1ccc2nc(NC(=O)c3ccc(F)cc3)sc2c1	25.1	64.1*	90.5*	-237.3	20.5	.	7.5	37.4	31.7	25.4	-0.7
CCOc1cccc(CNc2ccc(O)cc2)c1OCc1ccc(Cl)cc1	-3.4	-6.0	21.2	29.5	-0.6	17.9	.	.	.	.	.
CCN1C[C@@H]2[C@@H]3C(=O)N(Cc4ccccc4)C(=O)[C@@H]3[C@](C)(C1=O)N2C(=O)c1ccc(F)cc1	.	.	.	12.1	5.0	.	.	.	.	.	.
Fc1ccccc1CSc1nc2ccccc2[nH]1	78.5*	82.9*	85.3*	16.2	25.1	39.2	86.4*	85.3*	95.5*	83.4*	85.6*
O=C(NNc1nc2ccccc2o1)c1ccccc1	53.4*	63.8*	0.1	2.5	13.4	22.3	16.2	69.4*	47.8	71.1*	44.4
COc1ncccc1C(=O)N1CCCC(C(=O)c2cc(F)ccc2F)C1 (stereo unspecified)	0.5	-3.4	-2.9	11.6	1.8	26.2	.	.	.	.	.

Compound activity deposited in PubChem BioAssay by Sanford-Burnham Center for Chemical Genomics.
